PubChem BioAssay (NCI)
This is part of a sample that, as a whole, favours compounds with a hit. Of some 79,000 tested, about 15% had one in any assay. Active and inactive are the calls of the source. No stated cut-off is given here; in the data, active means growth inhibition above about 70%; inactive means the rest.

Assays:
[1] = NCI Yeast Anticancer Drug Screen. Data for the rad50 strain (AID 155);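 further: 0% = growth of vehicle-only cultures of the same strain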; details: S. cerevisiae rad50 strain growth inhibition; at 50.0 µM; stronger effect = higher value
How it was run: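 Growth of the mutant yeast was measured after compound exposure and referenced to vehicle-treated cultures.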

[2] = NCI Yeast Anticancer Drug Screen. Data for the mec2-1 strain (AID 157); details: S. cerevisiae mec2-1 strain, at 50.0 µM, stronger effect = higher value
How it was run: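 Cells of the genetically defined mec2-1 yeast strain are incubated with test compound. Inhibition of growth is calculated against vehicle-treated controls.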

[3] = NCI Yeast Anticancer Drug Screen. Data for the sgs1 mgt1 strain (AID 161);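 further: 0% = growth of cultures given vehicle only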; details: S. cerevisiae sgs1 mgt1 strain, at 50.0 µM, stronger effect = higher value
How it was run: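 Genetically altered yeast, compound exposure, growth inhibition relative to vehicle.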

[4] = NCI Yeast Anticancer Drug Screen. Data for the cln2 rad14 strain (AID 165);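 further: 0% = growth equal to vehicle treated cultures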; details: S. cerevisiae cln2 rad14 strain, at 50.0 µM, stronger effect = higher value
How it was run: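 The screen exposed genetically defined yeast (cln2 rad14) to test compounds and scored growth inhibition relative to vehicle-treated controls.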

[5] = NCI Yeast Anticancer Drug Screen. Data for the bub3 strain (AID 167); details: S. cerevisiae bub3 mutant strain, at 50.0 µM, stronger effect = higher value
How it was run: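 Whole-cell yeast assay. The mutant strain was incubated with compounds, and growth inhibition was determined by comparison with vehicle-treated cells.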

[6] = NCI Yeast Anticancer Drug Screen. Data for the mlh1 rad18 strain (AID 175); details: S. cerevisiae mlh1 rad18 strain growth inhibition; at 50.0 µM; stronger effect = higher value
How it was run: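 Compound-treated yeast growth, normalised to vehicle controls. Strain bears defined DNA repair mutations.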

Measured: growth inhibition

Clc1ccc(-c2ncc(-c3ccccc3)o2)cc1
inactive: [1] 20.8% | [2] -13.7% | [3] -6.75% | [4] 4.2% | [5] 33.6% | [6] -9.9%

COC(=O)c1ccc(SCCC(=O)CNc2nc(N)nc(N)c2[N+](=O)[O-])cc1
inactive: [1] 32.1% | [2] -13.3% | [3] 17.6% | [4] 22.3% | [5] -0.2% | [6] 3.15%

Cc1cn(C2CC(OC(=O)C(Cc3ccccc3)NC(=O)OCc3ccccc3)C(COC(=O)C(Cc3ccccc3)NC(=O)OCc3ccccc3)O2)c(=O)[nH]c1=O (configuration not stated)
inactive: [1] -14.9% | [2] -3.65% | [3] -13.3% | [4] -26.7% | [5] -12.9% | [6] 14.3%

CCOC(=O)C(=CNC(=S)c1ccncc1)C(=O)OCC
inactive: [1] -41.6% | [2] -64.5% | [3] -25.8% | [4] 18.9% | [5] -6.6% | [6] -36%

C=CCNC(=S)NNC(=O)c1c(C)nc2sccn12
inactive: [1] -4.75% | [2] -10.8% | [3] -12.1% | [4] 0.25% | [5] -14.2% | [6] -5.9%

CCCCCCCC/C=C\CCCCCCCC(=O)N(C)CC(=O)O
inactive: [1] 43.2% | [2] 38.2% | [3] 39.2% | [4] 21.1% | [5] 30.7% | [6] 29.1%

O=C(O)C1CC1(c1ccccc1)c1ccccc1 (configuration not stated)
inactive: [1] 18.6% | [2] 4.65% | [3] -1.05% | [4] -24.8% | [5] -12.2% | [6] 15.8%

CCCCCCCCCC(=O)OCCCC(CCCOC(=O)CCCCCCCCC)OC(=O)CCCCCCCCC
inactive: [1] -19.9% | [2] -6.85% | [3] -6.25% | [4] -23.9% | [5] -16.4% | [6] -26.6%

CC1(C)OC[C@@H](N)[C@@H](O)CO1
inactive: [1] -9.35% | [2] 12.6% | [3] 0.05% | [4] -31.9% | [5] 0.55% | [6] 1.95%

CC(=O)CC(=O)Nc1cc(C)c(NC(=O)CC(C)=O)cc1C
inactive: [1] 26.2% | [2] 26.6% | [3] 31.1% | [4] 7.55% | [5] 38.8% | [6] 30.6%

Cc1ccc(I)c(C)c1
inactive: [1] -40% | [2] -10% | [3] -39.4% | [4] -3.6% | [5] -1.15% | [6] -7.3%

CCOc1ccc(C(C)c2cc3c(cc2OCCO)OCO3)cc1 (configuration not stated)
inactive: [1] 28.6% | [2] 29.2% | [3] 69% | [4] 59.9% | [5] -29.6% | [6] 68.5%

CC(=O)On1c(-c2ccccc2-c2nc3ccccc3n2OC(C)=O)nc2ccccc21
inactive: [1] 10% | [2] 14.4% | [3] 13.4% | [4] 8.9% | [5] -5.05% | [6] 2.75%

Cc1cc2c(cc1C)NC(=O)CC(=O)N2
inactive: [1] -3.45% | [2] -28.8% | [3] -8.45% | [4] 1.95% | [5] -18.7% | [6] 14.4%

C=CCSS/C=C/CS(=O)CC=C (configuration not stated)
inactive: [1] 22.6% | [2] 54% | [4] 32% | [6] -19.3%
active: [3] 75.3% | [5] 78.3%

CC(C)(C)N=C1CC(C)(C)c2ccccc2C(=Nc2ccccc2)S1
inactive: [1] 23.2% | [2] 9.55% | [3] 24.8% | [4] 24.1% | [5] 8.3% | [6] 15.3%

CCCCCCCCCCCCCCCCCCNC(=O)Nc1ccc(OC)cc1OC
inactive: [1] 15.4% | [2] 37% | [3] -0.3% | [4] 3% | [5] 2.8% | [6] 13.3%

COCc1nc2c(=O)[nH]c(N)nc2[nH]c1=O
inactive: [1] 2.55% | [2] -3.55% | [3] -4.8% | [4] -0.25% | [5] 1.7% | [6] 1.1%

CC(C)C(=O)OC1(Cc2cccc[n+]2C)CCCCC1
inactive: [1] 8.8% | [2] 9.6% | [3] 22.6% | [4] 27.4% | [5] 12.9% | [6] 1.45%

C=CCN1CC2CON(C(=O)C(OC)(c3ccccc3)C(F)(F)F)C2C1C(C)C (configuration not stated)
inactive: [1] 2.05% | [2] -17.7% | [3] 9.15% | [4] 18.2% | [5] 24.2% | [6] -5.85%

COC1CCC(/C=C(\C#N)C2CCC(OC)CC2)CC1 (configuration not stated)
inactive: [1] 37.6% | [2] 49.8% | [3] 42.8% | [4] 11.9% | [5] 51.2% | [6] 30%

CC(=O)N1CN2C(=O)CCC2c2cc(C)ccc21 (configuration not stated)
inactive: [1] 10.1% | [2] 14.9% | [3] -2.65% | [4] 7.8% | [5] 0.95% | [6] -57.4%

O=c1[nH]c(-c2cccc(F)c2)nc2ccccc12
inactive: [1] 16.9% | [2] -10.9% | [3] 3.1% | [4] 19.2% | [5] -7.4% | [6] 10.2%

OC(c1ccccc1)(c1ccccc1)c1ccccc1C(O)(c1ccccc1)c1ccccc1
inactive: [1] 12.2% | [2] 1% | [3] 4.6% | [4] 10.8% | [5] -4.65% | [6] 12.8%

CC(=O)C1C(=O)C(=O)N(c2ccc([N+](=O)[O-])cc2Cl)C1=O (configuration not stated)
inactive: [1] -45.9% | [2] -35.8% | [3] 2.95% | [4] 2.95% | [5] -3.55% | [6] -33.2%

C1C[S][Ge]2([S]CCS1)[S]CCSCC[S]2
inactive: [1] -10.4% | [2] -30.5% | [3] -16.6% | [4] -15.5% | [5] -30.6% | [6] -14.8%

Ic1ccc(Nc2ncnc3sc4c(c23)CCCC4)cc1
inactive: [1] 24.2% | [2] -14% | [3] -16.9% | [4] 15.8% | [5] 7.25% | [6] -7.65%

CC1=C(C)C2C3C(=O)NC(=O)C3C1C1C3C(=O)NC(=O)C3C21 (configuration not stated)
inactive: [1] -21.8% | [2] -7.75% | [3] 7.3% | [4] -12.8% | [5] 10.1% | [6] 17.1%

CCOC(=O)C1=C(C(C)=O)C(c2ccc(OC)c(OC)c2)C(C(C)=O)=C(C(=O)OCC)N1
inactive: [1] 35.5% | [2] 12.9% | [3] 8.9% | [4] 35% | [5] -4.95% | [6] 8.55%

O=C(OCc1ccc(Cl)cc1Cl)OCc1ccc(Cl)cc1Cl
inactive: [1] 7.55% | [2] -0.9% | [3] -3.7% | [4] -31.7% | [5] 19.2% | [6] 37.4%

C1=C(Oc2ccccc2)C2CC1C1CCCC21 (configuration not stated)
inactive: [1] -7.85% | [2] -21.4% | [3] -2.65% | [4] 2.05% | [5] -5.95% | [6] 1.85%

CCOC(=O)C1SCCC1(C)O (configuration not stated)
inactive: [1] 18.9% | [2] 21.7% | [3] 16.6% | [4] 16.8% | [5] 3.55% | [6] 12.7%

O=Cc1ccc(F)cc1[N+](=O)[O-]
inactive: [1] 1.1% | [2] 3.65% | [3] -15.8% | [4] 1.1% | [5] -2.25% | [6] -17.2%

Nc1ccc2ccccc2c1S(=O)(=O)O
inactive: [1] 16.1% | [2] -6.4% | [3] 15% | [4] 4.65% | [5] -2.4% | [6] -27%

CNc1ncnc2c1ncn2C1OC(CO)C(O)C1O (configuration not stated)
inactive: [1] -1.4% | [2] 9.95% | [3] 4.45% | [4] -20.1% | [5] -4.1% | [6] 6%

Cc1c2oc3c(C)ccc(C(=O)NCCc4ccco4)c3nc-2c(C(=O)NCCc2ccco2)c(N)c1=O
inactive: [1] 39.5% | [2] 7.85% | [3] 12.8% | [4] 15.7% | [5] 0.75% | [6] 44.4%

NC(=O)C(F)(F)c1ccccc1
inactive: [1] 2.3% | [2] -12.8% | [3] 14.8% | [4] 10.1% | [5] 21.4% | [6] 9.8%

COc1ccc(-c2cc(-c3ccccc3)[nH]c(=S)c2C#N)cc1
inactive: [1] -23.8% | [2] -19.8% | [3] -55.4% | [4] -19.1% | [5] 13.3% | [6] -30.1%

C=C1OC(c2ccccc2NC)=NC12CCCCC2
inactive: [1] -11.6% | [2] -51.5% | [3] -9.9% | [4] -2.65% | [5] -14.8% | [6] -11.2%

CC(C)CCN(C=O)c1ccccc1
inactive: [1] 1.7% | [2] 0.7% | [3] 8.05% | [4] 5.5% | [5] -9.5% | [6] 2.15%

COc1ccc(NC(=O)ON(C)C)cc1
inactive: [1] 4.45% | [2] -26.6% | [3] 5.15% | [4] -63.1% | [5] 3.75% | [6] -5.75%

O=P(O)(O)c1ccc(Oc2ccccc2)cc1
inactive: [1] -8.6% | [2] 1.35% | [3] -4.1% | [4] -22.2% | [5] 5.45% | [6] -2.85%
